Data from PubChem BioAssay (NCATS).
Inconclusive results are not listed. Activity calls are given as the source filed them. Unless noted, calls follow the shape of the dose curve; as a rule, active = well fitted curve in the direction sought with a large enough effect; inconclusive = small, poorly fitted or top-dose-only effect, or another doubt; inactive = no such curve, though single readings can be large; an effect the other way counts as inactive or inconclusive.

Experiments:
[1] = Cell Viability - Mesenchymal (AID 546);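 also: cells exposed to compound for 40 hours before reading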
Procedure, shortened: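 In this qHTS cytotoxicity format, glomerulus-derived human mesenchymal kidney cells received compound for 40 hr, then luciferase-based ATP quantitation. Concentration-response data were fitted with the Hill equation.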

[2] = Cellular Toxicity (caspase-3) HepG2 (AID 654);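 also: cells exposed to compound for 16 hours before reading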
Procedure, shortened: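 Concentration-response AC50 values reflect caspase-3/7 induction in HepG2 cells after 16 hours of compound exposure, quantified by luminescence from liberated aminoluciferin and referenced to 100 uM tamoxifen as full stimulation.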

[3] = Cellular Toxicity (caspase-3) Jurkat (AID 655);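 also: cells exposed to compound for 16 h at 37 °C before reading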
Procedure, shortened: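 Luminescent Caspase-Glo 3/7 read-out (20 min, room temperature) after 16 h compound treatment at 37 C of 5000 Jurkat cells per well. AC50 derived by Hill-equation fitting, scaled between DMSO basal and 100 uM tamoxifen stimulation.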

[4] = Cellular Toxicity (caspase-3) HUV-EC-C (AID 656)
Procedure, shortened: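 Luminescent Caspase-Glo 3/7 readout after 16 h, 37 °C compound exposure of HUV-EC-C endothelial cells, 1000 per well, complete medium. AC50 derived by Hill fitting, with DMSO as baseline and 100 uM tamoxifen as full activation.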

[5] = Cellular Toxicity (caspase-3) BJ (AID 658)
Procedure, shortened: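 Plated BJ cells (1000/well) rested 5 hr, received compound for 16 hr at 37 °C, then Caspase-Glo 3/7 reagent for 1 hr at room temperature before luminescence reading.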

[6] = Cellular Toxicity (caspase-3) MRC-5 (AID 659)
Procedure, shortened: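 Apoptosis readout in MRC-5 cells: luciferase light generated after caspase 3/7 cleaves a peptide-aminoluciferin substrate, measured post 16 hr compound incubation at 37 °C.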

[7] = Cellular Toxicity (caspase-3) Mesangial (AID 660);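 also: combined caspase 3 and 7 activity read by Caspase-Glo luminescence; cells exposed to compound for 16 h before the caspase read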
Procedure, shortened: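 AC50 values come from Hill-equation fits of caspase 3/7 activation, measured as Caspase-Glo luminescence in human glomerular mesangial cells exposed to compound for 16 h at 37 °C; 100% set by 100 uM tamoxifen.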

[8] = Cellular Toxicity (caspase-3) SK-N-SH (AID 661)
Procedure, shortened: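 Apoptosis readout in SK-N-SH neuroblastoma: Caspase-Glo 3/7 luminescence following 16 hr treatment in complete culture medium. Normalization used DMSO and 10 uM staurosporine controls.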

[9] = Cellular Toxicity (caspase-3) H-4-II-E (AID 663);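 also: cells exposed to compound for 16 hr before readout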
Procedure, shortened: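 Caspase 3/7 activation measured in H-4-II-E cells in complete culture medium after 16 hr treatment at 37 °C, using luciferase-coupled substrate readout; AC50 values come from Hill-equation fits of normalized concentration-response data.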

[10] = Cellular Toxicity (caspase-3) Hek293 (AID 664);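 also: cells exposed to compound for 16 h at 37 °C before readout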
Procedure, shortened: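 Apoptosis readout: Caspase-Glo 3/7 signal in human HEK293 cells following 16-hour compound incubation. Responses scaled between DMSO baseline and 100 uM tamoxifen.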

[11] = Cellular Toxicity (caspase-3) N2a (AID 665);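 also: compound exposure lasted 16 h at 37 °C before readout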
Procedure, shortened: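 Concentration-response qHTS: compound-induced caspase-3/7 luminescence in N2a cells (16 h, 37 °C), relative to DMSO and 10 uM staurosporine controls; AC50 obtained using the standard Hill equation.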

[12] = Cellular Toxicity (caspase-3) NIH 3T3 (AID 666);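 also: caspase signal read after 16 h compound exposure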
Procedure, shortened: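 Activity: caspase-3/7 induction, NIH 3T3 cells, 16 hr treatment at 37°C, luminescent Caspase-Glo detection; AC50 via Hill equation.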

[13] = Cellular Toxicity (caspase-3) Renal Proximal Tubule (AID 667);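 also: cells exposed to compound for 16 hours at 37 °C before detection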
Procedure, shortened: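 Caspase 3/7 activation measured by luminescent aminoluciferin release in primary rat proximal tubule cells after 16 hr compound exposure at 37 °C. AC50 from Hill-fitted concentration-response, scaled between DMSO and 10 uM staurosporine.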

[14] = target: Cytochrome P450 3A4 (Homo sapiens) (UniProt P08684); assay: qHTS Assay for Inhibitors and Substrates of Cytochrome P450 3A4 (AID 884); also: series mostly up to about 57 µM; nearly all actives have a fitted effect of over 50% in size
Procedure, shortened: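 Luminescent readout of luciferin produced by CYP3A4 (20 nM) dealkylation of Luciferin-PPXE, 25 uM (its KM). NADPH-driven reaction ran 60 min at RT after 10 min compound preincubation; data scaled to 57 uM ketoconazole as 100% inhibition.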

[15] = target: 3',5'-cyclic-AMP phosphodiesterase 4B (Homo sapiens) (UniProt Q07343); assay: qHTS Assay for Inhibitors of PDE-IV (AID 607; active = well fitted activation curve with a large enough effect in the main read-out, with a control signal flat, not every such curve was filed as active)
Procedure, shortened: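 Cell-based read-out of cAMP via a modified cyclic nucleotide-gated channel and membrane potential dye (535/590 nm) in HEK293 cells expressing PDE4 endogenously. Compounds tested up to 22.9 uM final; 100 uM RO 20-1724 reference.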

[16] = target: Cytochrome P450 3A4 (Homo sapiens) (UniProt P08684); assay: qHTS Assay for Activators of Cytochrome P450 3A4 (AID 885); also: nearly all actives have a fitted effect of over 65% in size
Procedure, shortened: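 Luminescent readout of luciferin formed from 25 uM Luciferin-PPXE (KM level) by 20 nM CYP3A4 in 200 mM KPO4, with 60 min NADPH-driven reaction at room temperature after 10 min compound exposure. Ketoconazole (57 uM) defined 100% inhibition.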

[17] = target: Guanine nucleotide-binding protein G(i) subunit alpha-1 (Homo sapiens) (UniProt P63096); assay: qHTS Assay for Inhibitors of RGS12 GoLoco Motif Activity (Green Fluorophore) (AID 879);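 also: negative values mean loss of peptide binding seen as reduced polarization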
Procedure, shortened: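 A drop in FITC polarization marked displacement of the FITC-tagged RGS12 GoLoco peptide (10 nM) from Gαi1 (50 nM). Compounds were incubated 10 min at room temperature in Tris pH 7.5 buffer containing 150 mM NaCl, 0.1 mM GDP and 0.05% NP40; unlabeled peptide titration served as control.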

Measured: outcome

3',5'-cyclic-AMP phosphodiesterase 4B (Homo sapiens), sequence (Q07343 whole entry, looked up): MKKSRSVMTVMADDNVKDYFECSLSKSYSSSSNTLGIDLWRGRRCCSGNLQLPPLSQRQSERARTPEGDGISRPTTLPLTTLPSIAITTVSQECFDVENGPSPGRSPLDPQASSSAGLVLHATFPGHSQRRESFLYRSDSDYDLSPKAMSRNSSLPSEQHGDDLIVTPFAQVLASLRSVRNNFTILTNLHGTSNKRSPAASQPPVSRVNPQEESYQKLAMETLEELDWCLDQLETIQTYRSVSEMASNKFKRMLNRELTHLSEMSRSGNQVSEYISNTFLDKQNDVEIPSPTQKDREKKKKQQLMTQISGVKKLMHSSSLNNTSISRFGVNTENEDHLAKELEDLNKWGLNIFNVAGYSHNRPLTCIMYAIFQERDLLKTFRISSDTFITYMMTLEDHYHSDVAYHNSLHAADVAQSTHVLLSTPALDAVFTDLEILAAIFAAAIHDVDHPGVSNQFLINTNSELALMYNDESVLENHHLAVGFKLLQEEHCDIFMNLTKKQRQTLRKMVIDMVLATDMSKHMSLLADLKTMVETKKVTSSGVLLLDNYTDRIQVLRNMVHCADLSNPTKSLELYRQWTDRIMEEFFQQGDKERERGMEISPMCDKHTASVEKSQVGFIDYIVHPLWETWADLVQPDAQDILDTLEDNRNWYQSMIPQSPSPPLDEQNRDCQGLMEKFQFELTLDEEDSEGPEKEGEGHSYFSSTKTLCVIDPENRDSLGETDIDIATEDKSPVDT
Cytochrome P450 3A4 (Homo sapiens), sequence (P08684 whole entry, looked up): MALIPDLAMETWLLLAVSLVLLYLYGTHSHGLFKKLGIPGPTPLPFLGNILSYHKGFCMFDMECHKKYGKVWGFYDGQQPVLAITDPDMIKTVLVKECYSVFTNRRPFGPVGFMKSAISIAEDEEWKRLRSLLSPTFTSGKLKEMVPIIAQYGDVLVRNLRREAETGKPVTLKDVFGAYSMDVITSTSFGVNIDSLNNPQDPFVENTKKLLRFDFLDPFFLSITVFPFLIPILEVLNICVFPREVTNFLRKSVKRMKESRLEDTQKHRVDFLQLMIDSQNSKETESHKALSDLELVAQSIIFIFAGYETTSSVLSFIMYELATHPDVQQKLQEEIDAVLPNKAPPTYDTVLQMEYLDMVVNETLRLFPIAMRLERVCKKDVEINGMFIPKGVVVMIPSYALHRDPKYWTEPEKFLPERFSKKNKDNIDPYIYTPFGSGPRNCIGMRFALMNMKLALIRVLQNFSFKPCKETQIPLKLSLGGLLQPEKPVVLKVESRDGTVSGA
Guanine nucleotide-binding protein G(i) subunit alpha-1 (Homo sapiens), sequence (P63096 whole entry, looked up): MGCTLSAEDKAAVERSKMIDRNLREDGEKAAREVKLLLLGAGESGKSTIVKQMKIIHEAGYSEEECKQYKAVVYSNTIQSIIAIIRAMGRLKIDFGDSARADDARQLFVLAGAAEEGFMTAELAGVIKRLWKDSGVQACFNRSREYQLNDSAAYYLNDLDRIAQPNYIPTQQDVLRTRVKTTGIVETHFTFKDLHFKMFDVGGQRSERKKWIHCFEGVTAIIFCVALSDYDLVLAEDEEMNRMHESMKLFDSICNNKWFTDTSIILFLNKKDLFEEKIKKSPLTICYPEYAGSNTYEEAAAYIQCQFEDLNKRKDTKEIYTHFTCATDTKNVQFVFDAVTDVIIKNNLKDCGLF

C=CCNC(N)=S
inactive: [1] | [2] | [3] | [4] | [5] | [6] | [7] | [8] | [9] | [10] | [11] | [12] | [13] | [14]

CN/C(=C\[N+](=O)[O-])NCCSCc1csc(CN(C)C)n1
inactive: [15]

CCCNC(C)(C)COC(=O)c1ccccc1
inactive: [15]

CC(C)(C)C(=O)OCOC(=O)[C@@H]1N2C(=O)[C@@H](NC(=O)[C@H](N)c3ccccc3)[C@H]2SC1(C)C
inactive: [15]

FC(F)(F)C(Cl)Br (stereo unspecified)
inactive: [1] | [2] | [3] | [4] | [5] | [6] | [7] | [8] | [9] | [10] | [11] | [12] | [13] | [14]

CC(=O)Nc1cccc(O)c1
inactive: [1] | [2] | [3] | [4] | [5] | [6] | [7] | [8] | [9] | [10] | [11] | [12] | [13] | [14]

Cc1cc(C)nc(NS(=O)(=O)c2ccc(N)cc2)n1
inactive: [1] | [15] | [2] | [3] | [4] | [5] | [6] | [7] | [8] | [9] | [10] | [11] | [12] | [13] | [16]

CC(=O)OCC(COC(C)=O)OC(C)=O
inactive: [1] | [2] | [3] | [4] | [5] | [6] | [7] | [8] | [9] | [10] | [11] | [12] | [13] | [14]

O=S1(=O)OC(c2ccc(O)cc2)(c2ccc(O)cc2)c2ccccc21
inactive: [15]

COc1ccc(O)cc1
inactive: [1] | [2] | [3] | [4] | [5] | [6] | [7] | [8] | [9] | [10] | [11] | [12] | [13] | [14]

CCCCCC(N)=O
inactive: [1] | [2] | [3] | [4] | [5] | [6] | [7] | [8] | [9] | [10] | [11] | [12] | [13] | [14]

CCN(CC)CCc1nc(-c2ccccc2)no1
inactive: [15]

NCc1ccc(S(N)(=O)=O)cc1
inactive: [15]

CC1CC(OC(=O)c2ccccc2O)CC(C)(C)C1 (stereo unspecified)
inactive: [1] | [2] | [3] | [4] | [5] | [6] | [7] | [8] | [9] | [10] | [11] | [12] | [13]

CCCC(O)C(CC)CO (stereo unspecified)
inactive: [1] | [2] | [3] | [4] | [5] | [6] | [7] | [8] | [9] | [10] | [11] | [12] | [13] | [14]

Cc1c(N(C)C)c(=O)n(-c2ccccc2)n1C
inactive: [1] | [15] | [2] | [3] | [4] | [5] | [6] | [7] | [8] | [9] | [10] | [11] | [12] | [13] | [14]

CCOC(=O)[C@H](CCc1ccccc1)N[C@@H](C)C(=O)N1CCC[C@H]1C(=O)O
inactive: [15]

CCN(CC)C(=O)c1cccc(C)c1
inactive: [1] | [2] | [3] | [4] | [5] | [6] | [7] | [8] | [9] | [10] | [11] | [12] | [13]

CCCCOC(=O)c1ccc(N)cc1
inactive: [1] | [15] | [2] | [3] | [4] | [5] | [6] | [7] | [8] | [9] | [10] | [11] | [12] | [13]

CC(C)=CCC/C(C)=C/CO
inactive: [15]

CC(=O)Nc1ccccc1
inactive: [1] | [2] | [3] | [4] | [5] | [6] | [7] | [8] | [9] | [10] | [11] | [12] | [13] | [14]

Nc1ccc(S(=O)(=O)c2ccc(N)cc2)cc1
inactive: [1] | [15] | [2] | [3] | [4] | [5] | [6] | [7] | [8] | [9] | [10] | [11] | [12] | [13]

Cc1cc(=O)[nH]c(=S)[nH]1
inactive: [1] | [2] | [3] | [4] | [5] | [6] | [7] | [8] | [9] | [10] | [11] | [12] | [13] | [14]

CCCCC1(COC(=O)CCC(=O)O)C(=O)N(c2ccccc2)N(c2ccccc2)C1=O
inactive: [15]

CN(C(=O)c1c(O)c2ccccc2n(C)c1=O)c1ccccc1
inactive: [15]

O=C1c2cccc(O)c2C(=O)c2c(O)cccc21
inactive: [1] | [2] | [3] | [4] | [5] | [6] | [7] | [8] | [9] | [10] | [11] | [12] | [13] | [14]

CCS(=O)(=O)CCn1c([N+](=O)[O-])cnc1C
inactive: [15]

O=C(c1ccccc1)C(O)c1ccccc1 (stereo unspecified)
inactive: [1] | [2] | [3] | [4] | [5] | [6] | [7] | [8] | [9] | [10] | [11] | [12] | [13] | [14]

NS(=O)(=O)c1cc2c(cc1C(F)(F)F)NCNS2(=O)=O
inactive: [15]

O=C1C(c2[nH]c3ccccc3c2O)=Nc2ccccc21
inactive: [1] | [2] | [3] | [4] | [5] | [6] | [7] | [8] | [9] | [10] | [11] | [12] | [13] | [14]

CC(=O)Nc1ccc(C(=O)O)cc1
inactive: [1] | [2] | [3] | [4] | [5] | [6] | [7] | [8] | [9] | [10] | [11] | [12] | [13] | [14]

NC(N)=NCCN1CCCCCCC1
inactive: [15]

COc1ccc(NS(=O)(=O)c2ccc(N)cc2)nn1
inactive: [15]

O=C(O)CCCCC1CCSS1 (stereo unspecified)
inactive: [1] | [2] | [3] | [4] | [5] | [6] | [7] | [8] | [9] | [10] | [11] | [12] | [13] | [14]

CCCCCCCC(=O)OCC(COC(=O)CCCCCCC)OC(=O)CCCCCCC
inactive: [1] | [2] | [3] | [4] | [5] | [6] | [7] | [8] | [9] | [10] | [11] | [12] | [13] | [14]

Cc1ncc(CO)c(CN)c1O
inactive: [15]

CC(=O)NS(=O)(=O)c1ccc(N)cc1
inactive: [1] | [15] | [2] | [3] | [4] | [5] | [6] | [7] | [8] | [9] | [10] | [11] | [12] | [13]

Cc1c(NC(=O)c2cccnc2)c(=O)n(-c2ccccc2)n1C
inactive: [15]

CN1C(C)(C)CCCC1(C)C
inactive: [17]

NC(=O)CC[C@@H](N)C(=O)O
inactive: [17]
